Our source for the binding signal values is paper PMC7862700, “An all-to-all approach to the identification of sequence-specific readers for epigenetic DNA modifications on cytosine”.

Assay in all cases: DAPPL (digital affinity profiling via proximity ligation, sequencing); 10 mM Tris-HCl pH 7.5, 50 mM NaCl, 1 mM DTT, 4% glycerol, room temperature, 30 min; GST-TFs on glutathione beads, 16-mer random dsDNA library, 0.1% formaldehyde crosslink after washing; high values mean tight binding
In one test the target is T1, FLI1 (Homo sapiens, UniProt Q01543 1-452).
T1 sequence: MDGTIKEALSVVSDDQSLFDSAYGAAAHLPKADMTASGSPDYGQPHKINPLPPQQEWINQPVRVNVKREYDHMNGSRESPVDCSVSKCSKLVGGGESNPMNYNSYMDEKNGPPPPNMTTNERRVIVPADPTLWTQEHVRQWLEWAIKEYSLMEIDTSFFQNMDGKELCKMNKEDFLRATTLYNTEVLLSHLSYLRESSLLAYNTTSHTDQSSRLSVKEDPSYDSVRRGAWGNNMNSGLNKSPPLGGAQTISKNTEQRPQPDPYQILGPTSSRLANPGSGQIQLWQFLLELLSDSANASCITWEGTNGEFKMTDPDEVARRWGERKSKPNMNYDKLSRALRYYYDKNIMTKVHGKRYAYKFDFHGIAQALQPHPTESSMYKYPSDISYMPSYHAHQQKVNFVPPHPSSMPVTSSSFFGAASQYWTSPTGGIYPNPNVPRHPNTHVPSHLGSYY
As to conditions: protein: recombinant; tags: N-terminal GST; dsDNA, one strand shown. A digest of the protocol:
(§1)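 Pools of DNA-barcoded human transcription factors, expressed in yeast as GST fusions on glutathione beads and combined with a tag-only sample, were incubated with 200 nmole of a 16-mer random double-stranded DNA library. Incubation took 30 min at room temperature in Tris/NaCl/DTT/glycerol buffer and was followed by washing, 0.1% formaldehyde crosslinking, proximity ligation (BsaI/T4 ligase, 1 h, 37 °C), PCR amplification and sequencing on an Illumina NextSeq500. Binding signal is the ratio of a hexamer's read frequency for a factor to its frequency for the tag-only sample.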

Another test deals with T2, ELK1 (Homo sapiens, UniProt P19419 1-428).
T2 sequence: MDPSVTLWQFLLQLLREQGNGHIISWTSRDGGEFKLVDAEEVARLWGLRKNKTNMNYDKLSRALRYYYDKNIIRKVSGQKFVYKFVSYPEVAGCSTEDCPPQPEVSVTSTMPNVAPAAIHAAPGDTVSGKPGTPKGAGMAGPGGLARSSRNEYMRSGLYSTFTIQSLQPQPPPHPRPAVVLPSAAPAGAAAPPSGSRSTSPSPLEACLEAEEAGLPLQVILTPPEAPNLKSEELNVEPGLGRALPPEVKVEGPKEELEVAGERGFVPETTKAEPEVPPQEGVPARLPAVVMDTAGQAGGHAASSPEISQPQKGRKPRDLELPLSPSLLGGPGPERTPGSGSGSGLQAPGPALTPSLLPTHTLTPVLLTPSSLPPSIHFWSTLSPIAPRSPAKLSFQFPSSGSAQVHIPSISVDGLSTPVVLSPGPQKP
As to conditions: protein: recombinant; tags: N-terminal GST; dsDNA, one strand shown. A digest of the protocol:
as §1

In the next test the target is T3, GABPA (Homo sapiens, UniProt Q06546 1-454).
T3 sequence: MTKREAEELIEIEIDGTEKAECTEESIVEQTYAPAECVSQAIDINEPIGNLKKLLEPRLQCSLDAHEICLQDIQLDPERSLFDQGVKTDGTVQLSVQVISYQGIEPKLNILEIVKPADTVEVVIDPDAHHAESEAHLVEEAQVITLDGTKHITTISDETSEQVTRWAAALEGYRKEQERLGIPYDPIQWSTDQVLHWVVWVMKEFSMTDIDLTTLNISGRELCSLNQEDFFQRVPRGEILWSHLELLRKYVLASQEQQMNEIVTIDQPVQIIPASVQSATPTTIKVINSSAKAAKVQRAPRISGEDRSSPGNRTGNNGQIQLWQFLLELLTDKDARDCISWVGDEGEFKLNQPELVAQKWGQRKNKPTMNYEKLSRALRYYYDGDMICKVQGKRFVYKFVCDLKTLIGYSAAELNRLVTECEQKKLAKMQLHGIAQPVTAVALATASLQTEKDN
As to conditions: protein: recombinant; tags: N-terminal GST; dsDNA, one strand shown. An outline of the steps:
as §1

For the next test, the target named is T4, ERG (Homo sapiens, UniProt P11308 1-479).
T4 sequence: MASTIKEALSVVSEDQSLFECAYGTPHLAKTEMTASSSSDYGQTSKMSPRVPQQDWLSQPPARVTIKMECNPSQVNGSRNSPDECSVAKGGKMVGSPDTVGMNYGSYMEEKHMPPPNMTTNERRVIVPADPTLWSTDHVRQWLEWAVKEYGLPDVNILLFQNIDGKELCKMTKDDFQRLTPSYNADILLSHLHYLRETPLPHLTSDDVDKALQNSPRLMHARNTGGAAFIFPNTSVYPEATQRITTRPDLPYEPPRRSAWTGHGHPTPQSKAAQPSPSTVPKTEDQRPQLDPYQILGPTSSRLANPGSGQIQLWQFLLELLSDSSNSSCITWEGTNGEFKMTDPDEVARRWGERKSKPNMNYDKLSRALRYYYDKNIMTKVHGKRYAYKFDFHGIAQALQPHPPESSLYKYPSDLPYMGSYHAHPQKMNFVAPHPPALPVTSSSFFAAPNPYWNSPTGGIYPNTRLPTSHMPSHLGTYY
To be noted: protein: recombinant; tags: N-terminal GST; dsDNA, one strand shown. A digest of the protocol:
as §1

Another test has as its target ELF1 (Homo sapiens, UniProt P32519 1-619). To be noted: protein: recombinant; tags: N-terminal GST; dsDNA, one strand shown. An outline of the steps: as §1
Another test addresses T5, EHF (Homo sapiens, UniProt Q9NZC4 1-300).
T5 sequence: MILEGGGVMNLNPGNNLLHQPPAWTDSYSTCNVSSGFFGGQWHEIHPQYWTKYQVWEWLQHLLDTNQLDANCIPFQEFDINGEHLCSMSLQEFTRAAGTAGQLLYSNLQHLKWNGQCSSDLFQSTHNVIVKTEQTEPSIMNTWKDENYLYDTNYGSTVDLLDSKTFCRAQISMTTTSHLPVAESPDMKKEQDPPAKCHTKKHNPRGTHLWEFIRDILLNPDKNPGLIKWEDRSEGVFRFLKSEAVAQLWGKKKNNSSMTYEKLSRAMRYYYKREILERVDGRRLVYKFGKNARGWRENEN
To be noted: protein: recombinant; tags: N-terminal GST; dsDNA, one strand shown. A digest of the protocol:
as §1

A further test deals with SPI1 (Homo sapiens, UniProt P17947 1-270). As to conditions: protein: recombinant; tags: N-terminal GST; dsDNA, one strand shown. An outline of the steps:
as §1

Another test deals with SPIB (Homo sapiens, UniProt Q01892 1-262). To be noted: protein: recombinant; tags: N-terminal GST; dsDNA, one strand shown. An outline of the steps: as §1
In another test the target is T6, ELK3 (Homo sapiens, UniProt P41970 1-407).
T6 sequence: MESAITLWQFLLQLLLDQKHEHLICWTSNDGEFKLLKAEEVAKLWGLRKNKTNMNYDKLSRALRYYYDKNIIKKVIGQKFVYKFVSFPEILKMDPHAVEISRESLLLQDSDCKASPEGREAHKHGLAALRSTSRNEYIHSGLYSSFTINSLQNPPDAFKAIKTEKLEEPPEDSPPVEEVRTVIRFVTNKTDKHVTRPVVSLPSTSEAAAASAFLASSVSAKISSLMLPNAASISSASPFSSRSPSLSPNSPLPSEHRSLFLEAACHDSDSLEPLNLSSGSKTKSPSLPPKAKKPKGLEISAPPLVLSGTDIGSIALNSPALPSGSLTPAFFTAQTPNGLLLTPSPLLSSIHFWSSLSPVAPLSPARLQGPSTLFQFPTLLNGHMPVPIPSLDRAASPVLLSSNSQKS
To be noted: protein: recombinant; tags: N-terminal GST; dsDNA, one strand shown. A digest of the protocol:
as §1

The next test has as its target ETV5 (Homo sapiens, UniProt P41161 1-510). To be noted: protein: recombinant; tags: N-terminal GST; dsDNA, one strand shown. An outline of the steps:
as §1

A further test has as its target HSF1 (Homo sapiens, UniProt Q00613 1-529). To be noted: protein: recombinant; tags: N-terminal GST; chain copies: 3; dsDNA, one strand shown. An outline of the steps: as §1
The next test has as its target T7, SPIC (Homo sapiens, UniProt Q8N5J4 1-248).
T7 sequence: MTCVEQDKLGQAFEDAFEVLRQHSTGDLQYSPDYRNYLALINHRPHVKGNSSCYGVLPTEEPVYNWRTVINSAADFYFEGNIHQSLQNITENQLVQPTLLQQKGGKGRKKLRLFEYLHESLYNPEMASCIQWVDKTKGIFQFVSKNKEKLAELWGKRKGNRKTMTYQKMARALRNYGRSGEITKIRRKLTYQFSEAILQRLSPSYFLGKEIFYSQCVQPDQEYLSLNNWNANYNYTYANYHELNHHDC
As to conditions: protein: recombinant; tags: N-terminal GST; dsDNA, one strand shown. A digest of the protocol:
as §1

For the next test, the target named is ELF4 (Homo sapiens, UniProt Q99607 1-663). As to conditions: protein: recombinant; tags: N-terminal GST; dsDNA, one strand shown. An outline of the steps:
as §1

Another test deals with T8, ELK4 (Homo sapiens, UniProt P28324-2 1-405).
T8 sequence: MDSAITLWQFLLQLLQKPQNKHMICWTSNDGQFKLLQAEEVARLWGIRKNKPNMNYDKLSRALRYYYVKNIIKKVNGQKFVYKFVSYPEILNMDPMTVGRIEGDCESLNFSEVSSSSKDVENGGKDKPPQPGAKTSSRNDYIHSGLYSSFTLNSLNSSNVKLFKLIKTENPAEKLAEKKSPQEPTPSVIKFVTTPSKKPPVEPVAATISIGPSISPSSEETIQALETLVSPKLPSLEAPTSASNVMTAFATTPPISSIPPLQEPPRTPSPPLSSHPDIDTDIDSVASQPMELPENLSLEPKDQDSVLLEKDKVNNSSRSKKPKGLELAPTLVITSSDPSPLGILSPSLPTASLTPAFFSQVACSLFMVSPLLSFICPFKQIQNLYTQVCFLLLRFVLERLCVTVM
To be noted: protein: recombinant; tags: N-terminal GST; dsDNA, one strand shown. An outline of the steps: as §1

Another test deals with T9, ETV2 (Homo sapiens, UniProt O00321 1-342).
T9 sequence: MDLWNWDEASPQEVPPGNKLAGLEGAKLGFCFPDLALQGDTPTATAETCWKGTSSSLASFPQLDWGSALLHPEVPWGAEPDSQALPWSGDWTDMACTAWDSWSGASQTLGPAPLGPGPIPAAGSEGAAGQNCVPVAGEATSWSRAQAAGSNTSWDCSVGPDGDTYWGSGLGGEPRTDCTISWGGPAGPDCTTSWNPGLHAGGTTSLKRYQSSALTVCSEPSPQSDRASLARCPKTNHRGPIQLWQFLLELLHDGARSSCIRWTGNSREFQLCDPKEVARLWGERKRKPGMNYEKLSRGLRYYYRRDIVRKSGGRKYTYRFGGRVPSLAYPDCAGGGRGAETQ
To be noted: protein: recombinant; tags: N-terminal GST; dsDNA, one strand shown. An outline of the steps: as §1

In another test the target is T10, ELF3 (Homo sapiens, UniProt P78545 1-371).
T10 sequence: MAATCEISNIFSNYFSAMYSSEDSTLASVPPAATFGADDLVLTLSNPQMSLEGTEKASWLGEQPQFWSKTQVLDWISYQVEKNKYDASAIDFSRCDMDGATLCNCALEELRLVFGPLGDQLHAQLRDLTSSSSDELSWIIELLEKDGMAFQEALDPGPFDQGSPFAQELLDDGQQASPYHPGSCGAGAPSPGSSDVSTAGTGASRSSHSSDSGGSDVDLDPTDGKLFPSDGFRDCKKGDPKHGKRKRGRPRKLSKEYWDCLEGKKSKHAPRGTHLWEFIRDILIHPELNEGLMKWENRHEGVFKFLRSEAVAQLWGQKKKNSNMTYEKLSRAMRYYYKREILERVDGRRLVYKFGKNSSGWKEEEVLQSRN
To be noted: protein: recombinant; tags: N-terminal GST; dsDNA, one strand shown. A digest of the protocol:
as §1

The next test deals with ETV1 (Homo sapiens, UniProt P50549 1-477). To be noted: protein: recombinant; tags: N-terminal GST; dsDNA, one strand shown. An outline of the steps:
as §1

Sequence of ETV1 (P50549 whole entry): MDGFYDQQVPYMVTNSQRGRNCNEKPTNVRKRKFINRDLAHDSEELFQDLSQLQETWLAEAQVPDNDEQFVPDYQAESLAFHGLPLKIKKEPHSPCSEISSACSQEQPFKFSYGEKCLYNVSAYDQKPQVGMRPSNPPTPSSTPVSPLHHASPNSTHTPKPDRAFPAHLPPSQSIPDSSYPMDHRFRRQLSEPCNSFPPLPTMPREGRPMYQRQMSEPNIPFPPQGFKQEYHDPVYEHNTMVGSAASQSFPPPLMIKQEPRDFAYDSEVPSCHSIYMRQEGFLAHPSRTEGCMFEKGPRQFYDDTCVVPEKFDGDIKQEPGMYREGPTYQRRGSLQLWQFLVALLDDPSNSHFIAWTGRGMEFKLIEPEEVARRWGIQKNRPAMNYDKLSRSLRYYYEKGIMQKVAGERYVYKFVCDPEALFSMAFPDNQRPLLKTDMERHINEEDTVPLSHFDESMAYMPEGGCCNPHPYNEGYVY
Sequence of ELF1 (P32519 whole entry): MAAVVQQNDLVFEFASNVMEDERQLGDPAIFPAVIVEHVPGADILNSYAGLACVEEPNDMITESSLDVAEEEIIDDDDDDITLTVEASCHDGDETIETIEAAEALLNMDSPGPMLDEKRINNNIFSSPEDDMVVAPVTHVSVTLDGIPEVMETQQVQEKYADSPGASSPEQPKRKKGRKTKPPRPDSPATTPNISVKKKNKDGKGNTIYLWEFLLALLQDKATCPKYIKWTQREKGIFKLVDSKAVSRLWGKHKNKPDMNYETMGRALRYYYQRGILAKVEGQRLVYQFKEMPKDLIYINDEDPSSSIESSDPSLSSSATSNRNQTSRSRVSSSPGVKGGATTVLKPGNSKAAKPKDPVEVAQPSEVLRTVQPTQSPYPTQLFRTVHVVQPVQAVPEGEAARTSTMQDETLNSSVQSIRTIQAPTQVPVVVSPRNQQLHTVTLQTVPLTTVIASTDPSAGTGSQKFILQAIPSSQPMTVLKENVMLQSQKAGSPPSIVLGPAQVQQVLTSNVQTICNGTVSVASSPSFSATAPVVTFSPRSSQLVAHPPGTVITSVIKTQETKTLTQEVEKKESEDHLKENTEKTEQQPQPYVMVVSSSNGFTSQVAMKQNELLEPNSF
Sequence of HSF1 (Q00613 whole entry): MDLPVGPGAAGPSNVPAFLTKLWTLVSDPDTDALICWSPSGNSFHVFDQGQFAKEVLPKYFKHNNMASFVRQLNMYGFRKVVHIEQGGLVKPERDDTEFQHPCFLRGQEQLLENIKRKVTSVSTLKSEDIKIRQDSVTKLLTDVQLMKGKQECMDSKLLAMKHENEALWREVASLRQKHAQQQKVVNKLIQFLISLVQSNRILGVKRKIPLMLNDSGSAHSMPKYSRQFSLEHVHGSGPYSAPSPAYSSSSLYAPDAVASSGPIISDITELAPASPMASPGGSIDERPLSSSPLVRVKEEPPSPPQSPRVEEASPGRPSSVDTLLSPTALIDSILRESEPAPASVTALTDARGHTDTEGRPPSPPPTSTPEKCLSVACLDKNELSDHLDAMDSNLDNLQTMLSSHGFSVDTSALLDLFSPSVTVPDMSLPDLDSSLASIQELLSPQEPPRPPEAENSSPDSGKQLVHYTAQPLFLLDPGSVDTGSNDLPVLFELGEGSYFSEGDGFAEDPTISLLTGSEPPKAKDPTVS
Sequence of SPIB (Q01892 whole entry): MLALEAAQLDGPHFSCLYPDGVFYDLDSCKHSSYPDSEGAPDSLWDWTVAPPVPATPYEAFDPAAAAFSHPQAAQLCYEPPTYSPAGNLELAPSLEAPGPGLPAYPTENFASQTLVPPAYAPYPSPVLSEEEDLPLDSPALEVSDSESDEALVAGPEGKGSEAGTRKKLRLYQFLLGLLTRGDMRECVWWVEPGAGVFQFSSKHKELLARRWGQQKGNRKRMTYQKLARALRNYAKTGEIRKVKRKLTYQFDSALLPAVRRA
Sequence of ELF4 (Q99607 whole entry): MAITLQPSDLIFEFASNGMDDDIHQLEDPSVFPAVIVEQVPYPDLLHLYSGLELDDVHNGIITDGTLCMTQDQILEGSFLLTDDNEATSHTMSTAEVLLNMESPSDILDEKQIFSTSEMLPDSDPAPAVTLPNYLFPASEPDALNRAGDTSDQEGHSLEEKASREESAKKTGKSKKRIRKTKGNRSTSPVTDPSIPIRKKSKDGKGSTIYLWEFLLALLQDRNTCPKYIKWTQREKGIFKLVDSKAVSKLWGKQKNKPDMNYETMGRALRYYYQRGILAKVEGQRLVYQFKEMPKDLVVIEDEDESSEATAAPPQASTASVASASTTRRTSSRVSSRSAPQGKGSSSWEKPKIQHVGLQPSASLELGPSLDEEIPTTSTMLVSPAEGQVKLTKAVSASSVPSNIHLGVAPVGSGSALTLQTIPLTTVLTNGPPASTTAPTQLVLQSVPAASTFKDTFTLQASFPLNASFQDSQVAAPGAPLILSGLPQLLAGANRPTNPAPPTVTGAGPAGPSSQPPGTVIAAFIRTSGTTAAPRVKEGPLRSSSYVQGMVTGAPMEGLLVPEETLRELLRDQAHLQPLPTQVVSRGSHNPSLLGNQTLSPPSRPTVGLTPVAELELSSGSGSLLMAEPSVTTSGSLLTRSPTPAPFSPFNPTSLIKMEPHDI
Sequence of ETV5 (P41161 whole entry): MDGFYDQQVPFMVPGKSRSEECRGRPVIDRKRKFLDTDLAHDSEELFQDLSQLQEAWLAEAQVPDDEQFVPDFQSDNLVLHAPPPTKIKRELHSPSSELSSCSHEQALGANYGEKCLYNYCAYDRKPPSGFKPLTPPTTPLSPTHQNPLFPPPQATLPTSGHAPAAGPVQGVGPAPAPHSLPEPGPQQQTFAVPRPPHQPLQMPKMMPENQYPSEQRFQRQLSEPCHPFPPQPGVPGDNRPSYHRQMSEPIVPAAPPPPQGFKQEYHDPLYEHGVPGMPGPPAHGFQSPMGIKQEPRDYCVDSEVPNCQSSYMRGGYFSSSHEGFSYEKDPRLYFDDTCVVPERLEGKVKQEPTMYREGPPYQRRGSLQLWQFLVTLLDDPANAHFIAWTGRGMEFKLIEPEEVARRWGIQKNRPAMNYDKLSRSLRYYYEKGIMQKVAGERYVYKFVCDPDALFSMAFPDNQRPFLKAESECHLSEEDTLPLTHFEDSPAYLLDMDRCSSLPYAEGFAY

As to TCCACG, the binding signal was 1.09 fold enrichment (6-mer frequency, TF over GST control) with FLI1; 1.08 fold enrichment (6-mer frequency, TF over GST control) with ELK1; 1.2 fold enrichment (6-mer frequency, TF over GST control) in the test with GABPA; 1.09 fold enrichment (6-mer frequency, TF over GST control) in the test with ERG; 1.09 fold enrichment (6-mer frequency, TF over GST control) with ELF1; 1.06 fold enrichment (6-mer frequency, TF over GST control) with EHF. For the same sequence, the binding signal with SPI1 is 1.06 fold enrichment (6-mer frequency, TF over GST control); with SPIB it was 1.11 fold enrichment (6-mer frequency, TF over GST control); with ELK3 it was 1.14 fold enrichment (6-mer frequency, TF over GST control); with ETV5 it was 1.04 fold enrichment (6-mer frequency, TF over GST control); with HSF1 it was 1.15 fold enrichment (6-mer frequency, TF over GST control); with SPIC, 1.15 fold enrichment (6-mer frequency, TF over GST control). Also, the binding signal with ELF4 is 1.13 fold enrichment (6-mer frequency, TF over GST control); with ELK4, 1.13 fold enrichment (6-mer frequency, TF over GST control); with ETV2, 1.3 fold enrichment (6-mer frequency, TF over GST control); in the test with ELF3, 1.02 fold enrichment (6-mer frequency, TF over GST control); with ETV1, 1.08 fold enrichment (6-mer frequency, TF over GST control).
